Test [1] is described as follows: Nuclear factor erythroid 2-related factor 2/antioxidant responsive element (Nrf2/ARE) small molecule agonists: qHTS cell viability counter screen in human keratinocytes (AID 1919968; active means well fitted curve in the direction sought with a large enough effect in the repeat runs; an effect the other way counts as inactive or inconclusive; further: nearly all actives have a fitted effect of over 55% in size). Put shortly: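 CellTiter-Fluor fluorescence, read 1 h after reagent, gave viability in the same wells as the ARE-luciferase assay. KeratinoSens cells (1,500/well) had 23 h compound exposure at 37 C/5% CO2 following 5 h plating.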

Test [2] can be described thus: Nuclear factor erythroid 2-related factor 2/antioxidant responsive element (Nrf2/ARE) small molecule agonists: luciferase reporter gene qHTS assay in human keratinocytes (AID 1919969; further: nearly all actives have a fitted effect of over 35% in size; further: potency means the concentration at half of the fitted maximal effect). (In general: A reporter such as luciferase makes a cellular process visible.)
The target of test [3] is Gonadotropin-releasing hormone receptor (Homo sapiens) (UniProt P30968). Kind of test: Human gonadotropin-releasing hormone receptor (GnRHR) small molecule agonists, calcium flux assay in GnRHR-HEK293 cells (AID 1920063). Further: nearly all actives have a fitted effect of over 35% in size. The essentials: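 Agonist mode: compounds at 15 concentrations, in triplicate, went onto calcium dye-loaded GnRHR-HEK293 cells. Intracellular calcium was then followed as 480/540 nm fluorescence at 1 s intervals over 3 min.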
Gonadotropin-releasing hormone receptor (Homo sapiens), sequence (P30968 whole entry, looked up): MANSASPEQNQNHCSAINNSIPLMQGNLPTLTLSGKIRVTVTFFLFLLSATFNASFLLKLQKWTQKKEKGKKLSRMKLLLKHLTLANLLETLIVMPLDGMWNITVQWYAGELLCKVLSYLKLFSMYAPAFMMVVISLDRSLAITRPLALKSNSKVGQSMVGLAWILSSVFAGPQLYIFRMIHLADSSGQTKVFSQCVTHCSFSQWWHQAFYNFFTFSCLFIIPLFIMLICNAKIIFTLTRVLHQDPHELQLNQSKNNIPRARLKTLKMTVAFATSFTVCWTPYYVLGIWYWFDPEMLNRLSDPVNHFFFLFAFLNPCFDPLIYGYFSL
In general terms: Calcium flux is commonly read through the fluorescence of an indicator in the cells.

For test [4], the target named is KiSS-1 receptor (Homo sapiens) (UniProt Q969F8). Kind of test: Human kisspeptin (KISS1R) small molecule agonists, calcium flux assay in KISS1R-HEK293 cells (AID 1920064; active means well fitted curve in the direction sought with a large enough effect in the repeat runs; an effect the other way counts as inactive or inconclusive). Put shortly:
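Agonist mode: intracellular calcium rise tracked at 1 s intervals over 3 min (480/540 nm) immediately after compound addition to dye-loaded KISS1R-HEK293 stable cells. Each compound tested at 15 concentrations in triplicate.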

The nature of test [5]: G protein-coupled receptor (GPCR) small molecule agonists, calcium flux assay: HEK293 wild type cell line counter screen (AID 1920065). Put shortly: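 Calcium flux counter screen: compound added in agonist mode at 15 concentrations in triplicate to dye-loaded parental HEK293 cells. Fluorescence (480/540) read kinetically for 3 min; ATP served as positive control.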
Test [6] in a line: p53 small molecule agonists, cell-based qHTS assay with human liver microsomes (AID 1963577).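 Further: p53 response element beta-lactamase reporter cells with liver microsomes plus NADPH.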 Put shortly:
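Reporter activation was measured by LiveBLAzer fluorescence intensity in p53RE-bla cells, which had been exposed to compounds for 16 h at 37 C alongside 0.5 mg/mL human liver microsomes and 0.5 mg/mL NADPH (final concentrations).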
(In general: Quantitative high-throughput screening tests each substance at several concentrations.)

Test [7] is described as follows: p53 small molecule agonists, cell-based qHTS assay with rat liver microsomes (AID 1963578). Put shortly:
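Compound in DMSO added to p53RE-bla cells 5 h post-plating; rat microsomes/NADPH 0.5 mg/mL final; 16 h, 37 C; LiveBLAzer 2 h RT.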

Test [8] is described as follows: p53 small molecule agonists, cell-based qHTS assay with human liver microsomes: qHTS cell viability counter screen (AID 1963579). Further: nearly all actives have a fitted effect of over 45% in size. Put shortly:
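HLM-supplemented (0.5 mg/mL final) and NADPH-supplemented (0.5 mg/mL final) p53RE-bla cultures, 4,000 cells per well, were dosed with compounds in DMSO for 16 h at 37 C; luminescent ATP detection (CellTiter-Glo, 30 min, room temperature) quantified surviving cells.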

The nature of test [9]: p53 small molecule agonists, cell-based qHTS assay with rat liver microsomes: qHTS cell viability counter screen (AID 1963580). Further: nearly all actives have a fitted effect of over 45% in size. The essentials:
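Cytotoxicity counter screen: intracellular ATP measured by CellTiter-Glo luminescence in the same wells as the beta-lactamase reporter read, on HCT-116 p53RE-bla cells exposed 16 h at 37 C to compounds with rat liver microsomes and NADPH, each 0.5 mg/mL final.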

The nature of test [10]: p53 small molecule agonists, cell-based qHTS assay: qHTS cell viability counter screen (AID 1963581). Further: nearly all actives have a fitted effect of over 45% in size. Put shortly: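 Counter screen read by CellTiter-Glo luminescence (ATP content, 30 min at room temperature), run in the same wells as the beta-lactamase reporter read. HCT-116 p53RE-bla cells saw compounds for 16 h at 37 C.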
Test [11] can be described thus: p53 small molecule agonists, cell-based qHTS assay (AID 1963582; active means well fitted activation curve with a large enough effect in the signal ratio in the repeat runs, not every such curve was filed as active; the % refers to the signal ratio). The essentials: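 Read-out is beta-lactamase FRET fluorescence after 2 h at room temperature with LiveBLAzer B/G substrate. p53 response element-bla cells were treated 16 h at 37 C with compounds in DMSO, added 5 h after seeding.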
For test [12], the target named is 5-hydroxytryptamine receptor 2A (Homo sapiens) (UniProt P28223). Description: 5-hydroxytryptamine receptor 2A (HTR2A) small molecule agonists, cell-based qHTS assay (AID 1963587). Further: nearly all actives have a fitted effect of over 30% in size. Put shortly: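 CHO cells stably expressing human HTR2A, plated 18 h, loaded with calcium dye 1 h at 37 C. Agonist mode: compounds added and intracellular calcium fluorescence recorded kinetically for 2 min at 1 sec intervals.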
5-hydroxytryptamine receptor 2A (Homo sapiens), sequence (P28223 whole entry, looked up): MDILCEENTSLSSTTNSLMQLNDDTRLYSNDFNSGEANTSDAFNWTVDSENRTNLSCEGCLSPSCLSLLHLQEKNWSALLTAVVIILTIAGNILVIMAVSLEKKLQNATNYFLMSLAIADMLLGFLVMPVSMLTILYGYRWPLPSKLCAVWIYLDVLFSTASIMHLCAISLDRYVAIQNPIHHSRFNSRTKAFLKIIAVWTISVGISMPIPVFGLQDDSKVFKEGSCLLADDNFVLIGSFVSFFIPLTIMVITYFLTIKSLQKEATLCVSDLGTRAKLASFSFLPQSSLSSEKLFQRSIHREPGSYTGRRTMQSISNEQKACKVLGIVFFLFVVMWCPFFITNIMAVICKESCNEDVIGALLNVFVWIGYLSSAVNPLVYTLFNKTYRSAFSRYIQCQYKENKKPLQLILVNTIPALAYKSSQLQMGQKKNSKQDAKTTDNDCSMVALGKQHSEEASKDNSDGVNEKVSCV

Test [13] has as its target Muscarinic acetylcholine receptor M1 (Homo sapiens) (UniProt P11229). Description: Cholinergic receptor muscarinic 1 (CHRM1) small molecule agonists, cell-based qHTS assay (AID 1963589). Further: nearly all actives have a fitted effect of over 35% in size. The essentials: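 Agonist-mode calcium-flux screen: compounds at 15 concentrations, three independent runs, were pin-transferred onto dye-loaded human CHRM1-CHO cells. Fluorescence was then recorded kinetically every second over minutes.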

Test [14] in a line: cAMP Responsive Elements (CRE) small molecule agonists, cell-based qHTS assay (AID 1963590). Put shortly: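 Agonist mode: compound added to CRE-bla HEK 293T cells (2,000/well, 18 h after plating) for 3 h at 37 C/5% CO2. Reporter activity detected via FRET beta-lactamase substrate, 2 h room-temperature loading.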
Test [15] can be described thus: cAMP Responsive Elements (CRE) small molecule antagonists, cell-based qHTS assay (AID 1963591; active means well fitted inhibition curve with a large enough effect in the signal ratio in the repeat runs, not every such curve was filed as active; the % refers to the signal ratio). Put shortly:
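Antagonist mode: compounds are added alongside the adenylyl cyclase activator NKH477 (0.25 uM final) to CRE-bla HEK293T cells for 3 h. LiveBLAzer FRET substrate, 2 h at room temperature, reports bla expression.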

Test [16] has as its target Beta-2 adrenergic receptor (Homo sapiens) (UniProt P07550). Kind of test: Adrenergic beta2 receptor (ADRB2) small molecule antagonists, cell-based qHTS assay (AID 1963592). Further: series mostly up to about 92 µM; nearly all actives have a fitted effect of over 50% in size. The essentials: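 Assay format: CHO-ADRB2 cells, 18-20hr seeding at 37C/5% CO2, then compound plus 1nM isoproterenol agonist mix for 0.5hr RT. Homogeneous time-resolved fluorescence cAMP detection after 1hr, expressed as 665/615 nm ratio.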

Test [17] addresses D(2) dopamine receptor (Homo sapiens) (UniProt P14416). Description: Dopamine D2 receptor (DRD2) small molecule agonists, cell-based qHTS assay (AID 1963594). Further: nearly all actives have a fitted effect of over 35% in size. The essentials: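 HEK293 cells stably expressing human DRD2, pre-treated with PDE inhibitor Ro20-1724 (0.1 mM final) and compound 10 min at room temperature, then stimulated with NKH477 (200nM […]) for 30 min. cAMP read by HTRF (665/620 nm).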

For test [18] the target is unchanged. Description: Dopamine D2 receptor (DRD2) small molecule antagonists, cell-based qHTS assay (AID 1963595; active means well fitted inhibition curve with a large enough effect in the signal ratio in the repeat runs, with a control signal flat; the % refers to the signal ratio). The essentials: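 Cells were plated and grown for 24 h at 37 °C. Ro20-1724 (0.1 mM final) went in first, then compound for 10 min. NKH477 (200 nM) with quinpirole (12 nM) followed for 30 min at RT, then HTRF detection reagents for 1 h.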
In test [19] the target is Muscarinic acetylcholine receptor M1 (Homo sapiens) (UniProt P11229). Kind of test: Cholinergic receptor muscarinic 1 (CHRM1) small molecule antagonists, cell-based qHTS assay (AID 1963588). Further: nearly all actives have a fitted effect of over 40% in size. The essentials: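 Compounds were tested at 15 concentrations in three independent runs. Dye-loaded CHRM1-CHO cells were exposed 5 min at room temperature before stimulation by acetylcholine added at 50nM. Intracellular calcium was read kinetically on FDSS for 3 min.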
Muscarinic acetylcholine receptor M1 (Homo sapiens), sequence (P11229 whole entry, looked up): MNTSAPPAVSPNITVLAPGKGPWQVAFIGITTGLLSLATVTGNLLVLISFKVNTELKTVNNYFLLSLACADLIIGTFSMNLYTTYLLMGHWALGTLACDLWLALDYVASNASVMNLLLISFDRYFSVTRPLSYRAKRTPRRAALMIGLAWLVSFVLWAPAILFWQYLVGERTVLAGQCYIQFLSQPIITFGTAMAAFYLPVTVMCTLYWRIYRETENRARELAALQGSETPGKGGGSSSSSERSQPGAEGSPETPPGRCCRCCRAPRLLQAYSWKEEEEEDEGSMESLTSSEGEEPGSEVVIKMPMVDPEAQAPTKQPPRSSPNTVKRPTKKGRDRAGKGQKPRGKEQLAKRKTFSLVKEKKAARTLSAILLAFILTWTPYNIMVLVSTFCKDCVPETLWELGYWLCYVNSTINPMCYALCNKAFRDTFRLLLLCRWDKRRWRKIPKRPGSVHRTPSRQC

A number with no mark means an inactive call. Records with an inconclusive call do not appear. Activity calls are given as the source filed them. Unless noted, the call rests on the fitted dose curve.
On the % scale 0 is the no-effect control and ±100 the full control effect.

KiSS-1 receptor (Homo sapiens), sequence (Q969F8 whole entry, looked up): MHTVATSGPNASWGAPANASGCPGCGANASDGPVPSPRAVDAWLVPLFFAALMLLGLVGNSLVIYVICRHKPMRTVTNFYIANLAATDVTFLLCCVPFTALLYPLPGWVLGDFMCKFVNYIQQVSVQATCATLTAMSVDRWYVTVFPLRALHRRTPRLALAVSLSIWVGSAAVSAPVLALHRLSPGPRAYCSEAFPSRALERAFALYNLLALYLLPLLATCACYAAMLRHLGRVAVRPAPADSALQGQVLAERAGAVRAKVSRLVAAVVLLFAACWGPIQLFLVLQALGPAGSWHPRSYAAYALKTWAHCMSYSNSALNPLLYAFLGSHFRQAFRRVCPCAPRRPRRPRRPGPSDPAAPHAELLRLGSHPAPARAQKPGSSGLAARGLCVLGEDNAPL
Beta-2 adrenergic receptor (Homo sapiens), sequence (P07550 whole entry, looked up): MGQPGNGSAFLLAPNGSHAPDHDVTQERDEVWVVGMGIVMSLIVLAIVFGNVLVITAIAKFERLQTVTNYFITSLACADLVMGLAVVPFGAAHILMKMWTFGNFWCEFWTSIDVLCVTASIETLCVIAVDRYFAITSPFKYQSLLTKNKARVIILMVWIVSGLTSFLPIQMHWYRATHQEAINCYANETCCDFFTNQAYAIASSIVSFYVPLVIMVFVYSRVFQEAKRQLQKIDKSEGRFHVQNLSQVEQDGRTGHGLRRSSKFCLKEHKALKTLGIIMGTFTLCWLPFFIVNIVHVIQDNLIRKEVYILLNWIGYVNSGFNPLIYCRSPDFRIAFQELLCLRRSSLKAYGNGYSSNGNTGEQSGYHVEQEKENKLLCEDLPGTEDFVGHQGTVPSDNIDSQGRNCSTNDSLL
D(2) dopamine receptor (Homo sapiens), sequence (P14416 whole entry, looked up): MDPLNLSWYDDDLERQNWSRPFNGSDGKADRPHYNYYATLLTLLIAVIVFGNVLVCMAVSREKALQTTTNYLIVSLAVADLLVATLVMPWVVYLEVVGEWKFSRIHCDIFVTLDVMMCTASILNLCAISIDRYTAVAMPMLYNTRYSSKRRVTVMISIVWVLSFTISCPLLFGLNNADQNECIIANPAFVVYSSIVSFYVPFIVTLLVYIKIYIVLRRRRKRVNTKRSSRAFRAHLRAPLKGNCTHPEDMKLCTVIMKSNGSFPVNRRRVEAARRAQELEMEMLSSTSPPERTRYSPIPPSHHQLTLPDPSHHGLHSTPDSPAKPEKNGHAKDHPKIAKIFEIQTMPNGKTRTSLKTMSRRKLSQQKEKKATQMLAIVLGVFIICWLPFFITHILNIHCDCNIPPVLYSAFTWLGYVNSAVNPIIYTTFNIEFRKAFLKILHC

As for `COCCOC(=O)C1=C(C)NC(C)=C(C(=O)OC/C=C/c2ccccc2)C1c1cccc([N+](=O)[O-])c1` (stereo not drawn), the Potency result in test [1], in test [2], in test [3], in test [6], in test [7] and in test [8] was “inactive” each time. Also, the Potency result in [9], in [10], in test [11], in [12], in [13] and in test [14] was “inactive” each time. For the same compound, the Potency entry in test [15], in test [16], in test [17] and in test [18] was “inactive” throughout. Besides, the result in test [4] and in test [5] was inactive.

As to `CC12CCCC=C1C(=O)OC2=O` (stereo not drawn), the Potency entry in test [1], in [2], in test [3], in test [6], in test [7] and in test [8] was “inactive” each time. Further, the Potency entry in test [9], in test [10], in test [11], in test [12], in [13] and in [14] was “inactive” each time. For the same compound, the Potency result in test [15], in test [16], in test [17] and in test [18] was “inactive” throughout. Further, the outcome in test [4] and in test [5] was inactive.

As for `O=C(CS)Nc1ccccc1`, the Potency entry in test [1], in test [3], in [6], in test [7], in [8] and in [9] was “inactive” in each case. Further, the Potency result in [10], in test [11], in test [12], in [13], in [14] and in test [15] was “inactive” each time. The Potency result in test [16] and in test [17] was “inactive” in each case. Moreover, in test [2], the Potency is 29.8 µM (active). Further, the result in test [4] and in test [5] was inactive.

In the case of `CCCC(C)c1ccccc1O` (stereo not drawn), the Potency result in [1], in test [2], in test [3], in [6], in test [7] and in test [8] was “inactive” in each case. Further, the Potency entry in [9], in test [10], in test [11], in test [12], in [19] and in [16] was “inactive” each time. Also, the Potency entry in [17] and in test [18] was “inactive” in each case. Moreover, the outcome in test [4] and in test [5] was inactive.

With `C/C(=C(\CCOP(=O)(O)O)SC(=O)c1ccccc1)N(C=O)Cc1cnc(C)nc1N`, the activity change, negative = cytotoxicity was -6.37% [at 8.39 µM] in [1], 1.21% [at 5.99 µM] in [8], 1.33% [at 5.99 µM] in test [9] and 10.8% [at 5.99 µM] in test [10]. Further, in test [2], the activity, positive = activation was -0.129% [at 8.39 µM]. In addition, the activity change in test [3] is -0.163% [at 5.22 µM, active compounds read high]. Further, the activation in test [4] is -0.956% [at 6.97 µM]; in [5], -0.0907% [at 5.23 µM]; in test [6] it was -1.03% [at 5.99 µM]; in test [7] it was -4.95% [at 5.99 µM]; in test [11], 1.46% [at 5.99 µM]; in [12], -0.64% [at 7.02 µM]. Moreover, the activation in test [14] is 1.28% [at 8.39 µM]. The activity change, negative = inhibition in test [15] was 1.78% [at 8.39 µM]; in test [16] it was 2.25% [at 8.39 µM]; in [18] it was 2.34% [at 8.38 µM].

For `OC[C@@H](O)[C@@H](O)CO`, the Potency entry in [1], in test [2], in [3], in [6], in test [7] and in test [8] was “inactive” throughout. The Potency entry in [9], in test [10], in test [11], in [12], in [19] and in [14] was “inactive” in each case. For the same compound, the Potency result in test [15], in [16], in test [17] and in test [18] was “inactive” in each case. The result in [4] and in test [5] was inactive.

For `CCn1ccnc1CC1COc2ccccc2O1` (stereo not drawn), the Potency result in test [1], in test [2], in [3], in [6], in [7] and in [8] was “inactive” throughout. Besides, the Potency result in test [9], in test [10], in test [11], in test [12], in test [13] and in [14] was “inactive” throughout. In addition, the Potency entry in [15], in [16] and in [18] was “inactive” in each case. The result in test [4] and in test [5] was inactive.

Consider `COc1cccc([C@H](O)C2CCN(CCc3ccc(F)cc3)CC2)c1OC`, for which the Potency entry in [1], in test [2], in test [3], in [6], in test [7] and in test [8] was “inactive” throughout. For the same compound, the Potency result in test [9], in test [10], in [11], in test [19], in [13] and in test [14] was “inactive” throughout. Moreover, the Potency result in [15], in test [16], in [17] and in [18] was “inactive” each time. In addition, the result in [4] and in test [5] was inactive.

The record behind these values is PubChem BioAssay (Tox21).
